Data: PubChem BioAssay (NCI)
About 83,000 compounds went through this panel and 20% of them were active in at least one assay; those are over-represented in the sample as a whole.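 Percent growth is the endpoint: 0 to 100 indicates growth inhibition (40 means 60% inhibition), 0 means no net growth, and negative values indicate cell death.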 Unmarked numbers belong to inactive results. The source made the active and inactive calls. Rule for the calls: active = growth percent below 10; inactive = the rest.

Columns and labels:
Assay in all cases: NCI-60 one-dose screen, 48 h (100 = growth as untreated, 0 = no growth, -100 = all killed)
[1] = test system: DU-145 prostate; settings: 10 µM unless noted
[2] = test system: K-562 leukemia; settings: 10 µM unless noted
[3] = test system: MALME-3M melanoma; settings: 10 µM unless noted
[4] = test system: MDA-MB-231 breast; settings: 10 µM unless noted
[5] = test system: RXF 393 renal; settings: 10 µM unless noted
[6] = test system: SF-268 CNS; settings: 10 µM unless noted
[7] = test system: SF-295 CNS; settings: 10 µM unless noted
[8] = test system: SF-539 CNS; settings: 10 µM unless noted
[9] = test system: UACC-257 melanoma; settings: 10 µM
[10] = test system: M14 melanoma; settings: 10 µM unless noted
[11] = test system: HCT-15 colon; settings: 10 µM unless noted
[12] = test system: HT29 colon; settings: 10 µM unless noted
[13] = test system: SNB-19 CNS; settings: 10 µM unless noted
[14] = test system: U251 CNS; settings: 10 µM unless noted
[15] = test system: PC-3 prostate; settings: 10 µM unless noted
[16] = test system: SK-MEL-5 melanoma; settings: 10 µM unless noted
[17] = test system: UACC-62 melanoma; settings: 10 µM unless noted
[18] = test system: LOX IMVI melanoma; settings: 10 µM unless noted
[19] = test system: SK-MEL-28 melanoma; settings: 10 µM unless noted
[20] = test system: SNB-75 CNS; settings: 10 µM unless noted

Compound	growth [1] [%]	growth [2]	growth [3]	growth [4] [%]	growth [5]	growth [6] [%]	growth [7]	growth [8]	growth [9]	growth [10]	growth [11]	growth [12] [%]	growth [13] [%]	growth [14]	growth [15] [%]	growth [16]	growth [17]	growth [18]	growth [19] [%]	growth [20] [%]
CC(c1ccccc1)N1C(=O)/C(=C/c2csc(C#N)n2)SC1=S (stereo not drawn)	87.7	40.8%	82.4%	90.1	90.1%	101	103%	93.4%	81.7%	78.4%	76.1%	106	93.7	94.1%	90.5	96.9%	85.4%	39.8%	93.5	
Cc1csc(Nc2cccc(Nc3nc(C)cs3)c2)n1	83.8	60.1%	84.8%	79.2	91%	85.2	66.2%	83.8%	89.7%	86%	79.1%	105	82.3	83.3%		44.9%	66.9%	74.5%	84.3	97.4
COC[C@@]1(C)CC[C@]2(C)CC[C@]3(C)C(=CC[C@@H]4[C@@]5(C)CCCNC(C)(C)[C@@H]5CC[C@]43C)C2C1 (stereo partly drawn)	73.6	6.79% (active)	56.7%	77.7	72.2%	77.1	3.52% (active)	62.7%	60%	50.1%	16.1%	23.3	67.5	35.3%	46.4	87.7%		12.6%	66.6	104
C=CCn1c(SCC(=O)c2ccc(OC)cc2)nnc1-c1ccc(OC)cc1	99.8	94.7%	96.4%	94.9	87.9%	95.2	97.7%	100%	96.8%	90.9%	98.1%	108	99.7	102%		-20% (active)	95.4%	103%	100	108
O=C(CCCCCCN1CC(=O)N2[C@@H](c3ccc(Cl)c(F)c3)c3[nH]c4ccccc4c3C[C@H]2C1=O)NO	87.8	53.7%	59.8%	75.9	100%	106	78.7%	83.8%	82%	82.4%	98.6%	89.3	86.6	85.1%	63.8	86%	48.7%	-79.9% (active)	86.2	
O=C1c2c(c3c4cc(Br)ccc4[nH]c3c3ccc4ccccc4c23)C(=O)N1CCN1CCCCC1	22.9	-50.3% (active)	68.1%	77.7	59.5%	38.4	23.7%	38.7%	93%	20%	-60% (active)	10.3	37.7	-10.9% (active)	65	68.3%			93.5	49.6
C=CCn1c(SCC(=O)Nc2ccc(OC)cc2)nnc1-c1ccc(Cl)cc1	99.5	89.6%	89.9%	85.3	86.6%	90.6	98.1%	94.8%	97.1%	96.3%	73.7%	105	91.7	105%		96.4%	81.5%	93.8%	92.5	97.4
O=C(/C=C1\C=CN(CCCCF)c2ccccc21)n1ccc2ccccc21	127	104%	100%	94.9	126%	121	106%	98.8%	110%	101%	102%	107	105	105%	103	98.8%	89.2%	106%	108	
Oc1ccc(CSc2nnc(-c3ccc(Br)cc3)n2-c2ccccc2)c2cccnc12	39.2	15.8%	52%	59.2	71.5%	32.7	6.74% (active)	16.8%	25.2%	30.1%	15.7%	89.6	17.8	7.75% (active)	29.5	12%	0.404% (active)	36.2%	40.9	
COc1cc(C(=O)c2cc(C(C)=O)c3c4ccccc4ccn23)cc(OC)c1OC	94.4	23.9%	64.6%	54.7	49.2%	74.3	55.2%	75.3%	75.8%	58.6%	28.5%	39.6	64.3	73.6%	48.1	22.9%		58.4%	80.9	45.3
Fc1ccccc1/C=C(/C1=NCCN1)n1cnc2ccccc21	97.2	94.1%	91%	93.4	84.1%	90.9	100%	95.6%	96.9%	95.1%	93%	112	97.6	101%	95.7	106%		90.3%	95.3	92.2
C#C[C@]1(O)CC[C@H]2[C@@H]3CC=C4c5sc(-c6cccc(F)c6)nc5CC[C@]4(C)[C@H]3CC[C@@]21C	99.2	19%	95.4%	93.2	20.7%	85.8	61.9%	67.3%	90%	82%	53.5%	78.4	87.3	75%	68.7	96.4%		80.8%	81.1	70
Oc1ccc(CSc2nnc(-c3ccncc3)n2-c2ccccc2)c2cccnc12	28.2	18.4%	31.8%	30.7	23.6%	23.1	4.58% (active)	21.1%	10.7%	23.1%	15.1%	96	12.7	15.8%	18.9	1.83% (active)	-4.64% (active)	20.4%	29.4	
Oc1ccccc1-c1nnc(SCc2ccc(O)c3ncccc23)n1-c1ccccc1	22.9	10.8%	0.0457% (active)	28.2	-9.85% (active)	14.9	1.17% (active)	7.96% (active)	1.58% (active)	-28.3% (active)	17.6%	14.6	16.5	11.5%	20.5	-60.3% (active)	-8.29% (active)	3.79% (active)	14.8	
COC(=O)c1c(C(=O)OC)c2n(CC(=O)Nc3cccc4cccnc34)c3ccccc3n2c1C(=O)c1ccc(C)cc1	105	91.2%	97.7%	88.4	97.8%	97.2	95.1%	106%	104%	99.9%	97.6%	102	91.1	97.7%	82.5	96.4%	84.6%	98.9%	110	
O=[N+]([O-])c1ccc(-c2nnc(SCc3ccc(O)c4ncccc34)o2)cc1	29.5	17.6%	21.5%	38.1	14.8%	27.7	9.85% (active)	23.5%	18.6%	27.4%	10.9%	47.4	22.2	16.2%	15	-6.14% (active)	25.3%	25%	38.9	
